Laboratory results as given in PubChem BioAssay (Tox21).
Results filed as inconclusive are left out. Activity calls are given as the source filed them. Unless noted, calls follow the shape of the dose curve; as a rule, active = well fitted curve in the direction sought with a large enough effect in the repeat runs; inconclusive = weak or mixed curves; inactive = no such curve, though single readings can be large; an effect the other way counts as inactive or inconclusive.

Assays:
[1] = qHTS assay to identify aromatase inhibitors - cell viability counter screen (AID 743084);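 also: cells stimulated with testosterone during compound exposure; nearly all actives have a fitted effect of over 55% in size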
[2] = target: Aryl hydrocarbon receptor (Homo sapiens) (UniProt P35869); test: qHTS assay to identify small molecule that activate the aryl hydrocarbon receptor (AhR) signaling pathway (AID 743085);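 also: HG2L7.5c1 human HepG2 liver cells with stably integrated DRE-driven firefly reporter; series mostly up to about 70 µM; nearly all actives have a fitted effect of over 15% in size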
Outline: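 A multiplexed format paired cell viability (CellTiter-Fluor fluorescence) with AhR-dependent luciferase output (ONE-Glo luminescence) in the same wells of HepG2 DRE-luc cells after 24 h compound exposure at 37C.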

[3] = qHTS assay to identify small molecule that activate the aryl hydrocarbon receptor (AhR) signaling pathway - cell viability counter screen (AID 743086);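 also: HepG2 liver cells carrying the AhR DRE luciferase reporter; series mostly up to about 70 µM; nearly all actives have a fitted effect of over 45% in size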
Outline: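 HepG2-AhR-luc (HG2L7.5c1) cells, 4000/well, were preincubated 5 h at 37C, exposed to compound in qHTS format for 24 hr at 37C, then given CellTiter-Fluor for 30 min; viability was read as fluorescence in the reporter wells.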

[4] = target: Peroxisome proliferator-activated receptor gamma (Homo sapiens) (UniProt P37231); test: qHTS assay to identify small molecule agonists of the peroxisome proliferator-activated receptor gamma (PPARg) signaling pathway (AID 743094; active = well fitted activation curve with a large enough effect in the signal ratio in the repeat runs, not every such curve was filed as active; the % refers to the signal ratio)
Outline: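 Beta-lactamase FRET fluorescence was the read-out after a 1 h room-temperature substrate step, following 17 h compound treatment at 37C of HEK293H cells expressing a UAS-driven bla reporter responsive to PPARg.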

[5] = target: Peroxisome proliferator-activated receptor gamma (Homo sapiens) (UniProt P37231); test: qHTS assay to identify small molecule antagonists of the peroxisome proliferator-activated receptor gamma (PPARg) signaling pathway (AID 743191; calls by dose curve; also: series mostly up to about 63 µM; nearly all actives have a fitted effect of over 30% in size)
Outline: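 GeneBLAzer PPARg UAS-bla HEK293H cells carrying a UAS-driven beta-lactamase reporter were plated at 3000 cells/well, preincubated 5 h at 37C, then given compound for 17 h at 37C; LiveBLAzer B/G FRET substrate was read after 1 h at room temperature.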

[6] = qHTS assay to identify small molecule antagonists of the peroxisome proliferator-activated receptor gamma (PPARg) signaling pathway - cell viability counter screen (AID 743194); details: Potency: co-treated with 50 nM rosiglitazone unless noted; also: nearly all actives have a fitted effect of over 55% in size
Outline: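 PPARg-UAS-bla HEK293H cells were plated, rested 5 h at 37 C, then treated with compounds plus rosiglitazone (50 nM final) for 17 h at 37 C; viability was then read by CellTiter-Glo luminescence after 30 min at room temperature.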

[7] = qHTS assay for small molecule agonists of the antioxidant response element (ARE) signaling pathway (AID 743202; active = well fitted activation curve with a large enough effect in the signal ratio in the repeat runs, not every such curve was filed as active; the % refers to the signal ratio)
Outline: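 Compounds delivered in DMSO to ARE-bla HepG2 cells (2,000 cells/well, pre-incubated 5 h) and left 16 h at 37 C. LiveBLAzer B/G FRET substrate then added for 2 h at RT before fluorescence reading.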

[8] = qHTS assay for small molecule agonists of the antioxidant response element (ARE) signaling pathway - cell viability counter screen (AID 743203; calls by dose curve; also: nearly all actives have a fitted effect of over 55% in size)
Outline: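 HepG2 cells carrying ARE-driven beta-lactamase; 2,000 cells/well; 5 hrs plating; compound pinned from DMSO; 16 hrs 37C/5% CO2; CellTiter-Glo added; 30 min RT; luminescence.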

[9] = qHTS assay for small molecule activators of the heat shock response signaling pathway - cell viability counter screen (AID 743209); also: nearly all actives have a fitted effect of over 50% in size
Outline: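 Luminescence from CellTiter-Glo, added after the beta-lactamase FRET read, gave the viability signal. Cells were HSE-bla HeLa treated with DMSO-dissolved compounds for 5 h at 37 C following overnight plating.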

[10] = qHTS assay for small molecule activators of the heat shock response signaling pathway (AID 743210; active = well fitted activation curve with a large enough effect in the signal ratio in the repeat runs, with a control signal flat, not every such curve was filed as active; the % refers to the signal ratio;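 also: HeLa cells with beta-lactamase reporter driven by heat shock elements; series mostly up to about 63 µM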)
Outline: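 Reporter gene assay: HeLa cells stably bearing an HSE-bla construct, compound treatment 5 h at 37 C, LiveBLAzer substrate 2.5 h at RT, fluorescence intensity.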

[11] = qHTS assay to identify small molecule agonists of the peroxisome proliferator-activated receptor delta (PPARd) signaling pathway - cell viability counter screen (AID 743211); also: nearly all actives have a fitted effect of over 55% in size
Outline: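 Tox21 library compounds, delivered in DMSO, were incubated 17 h with PPARd-bla HEK293H cells; cytotoxicity was taken from CellTiter-Glo luminescence read 30 min after reagent addition.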

[12] = qHTS assay to identify small molecule antagonists of the peroxisome proliferator-activated receptor delta (PPARd) signaling pathway - cell viability counter screen (AID 743213); also: nearly all actives have a fitted effect of over 50% in size
Outline: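 Cytotoxicity counter screen: CellTiter-Glo luminescence read 30 min after addition, in the same wells as the reporter assay. There, PPARd UAS-bla HEK293H cells (3000/well) were treated 17 h at 37 C with compound and 300 nM L165041.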

[13] = target: Bile acid receptor (Homo sapiens) (UniProt Q96RI1); test: qHTS assay to identify small molecule antagonists of the farnesoid-X-receptor (FXR) signaling pathway (AID 743217; active = well fitted inhibition curve with a large enough effect in the signal ratio in the repeat runs, not every such curve was filed as active; the % refers to the signal ratio)
Outline: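 HEK 293T FXR-UAS-bla, 5000 cells/well; compound + CDCA 50 uM final; 16 h, 37 °C; B/G FRET substrate 2 h RT; fluorescence.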

[14] = qHTS assay to identify small molecule agonists of the farnesoid-X-receptor (FXR) signaling pathway - cell viability counter screen (AID 743218); also: nearly all actives have a fitted effect of over 45% in size
Outline: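 HEK 293T FXR-bla cells; 5 h pre-incubation, 16 h compound exposure at 37 C; LiveBLAzer substrate 2 h RT, then CellTiter-Glo 30 min RT, luminescence.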

[15] = qHTS assay to identify small molecule antagonists of the farnesoid-X-receptor (FXR) signaling pathway - cell viability counter screen (AID 743221; active = well fitted cell-killing curve with a large enough effect in the repeat runs, not every such curve was filed as active; also: nearly all actives have a fitted effect of over 50% in size)
Outline: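 Cytotoxicity is taken from ATP luminescence (CellTiter-Glo, 30 min, room temperature) in FXR-bla HEK 293T cells previously incubated 16 h at 37 C with compound and chenodeoxycholic acid at 50 uM final.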

[16] = target: Peroxisome proliferator-activated receptor delta (Homo sapiens) (UniProt Q03181); test: qHTS assay to identify small molecule agonists of the peroxisome proliferator-activated receptor delta (PPARd) signaling pathway (AID 743212; calls by dose curve)
Outline: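 A PPARd-bla HEK293H line with beta-lactamase under an Upstream Activator Sequence is treated with compounds at 37 C. Substrate loading for 2 h at room temperature precedes the fluorescence measurement.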

[17] = target: Peroxisome proliferator-activated receptor delta (Homo sapiens) (UniProt Q03181); test: qHTS assay to identify small molecule antagonists of the peroxisome proliferator-activated receptor delta (PPARd) signaling pathway (AID 743215; active = well fitted inhibition curve with a large enough effect in the signal ratio in the repeat runs, not every such curve was filed as active; the % refers to the signal ratio;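 also: cells stimulated with agonist L165041 at 300 nM final during compound exposure; series mostly up to about 62 µM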)
Outline: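 Read-out is beta-lactamase FRET fluorescence, measured 2 h after substrate addition at room temperature. Beforehand, UAS-bla HEK293H cells carrying the PPARd reporter were exposed to compounds with L165041 at 300 nM final for 17 h at 37 C.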

[18] = target: Vitamin D3 receptor (Homo sapiens) (UniProt P11473); test: qHTS assay to identify small molecule agonists of the vitamin D receptor (VDR) signaling pathway (AID 743222; calls by dose curve)
Outline: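 VDR-bla cells, 2,000/well; 4 h preincubation 37C; cpd (DMSO) 16 h; LiveBLAzer B/G substrate 2 h RT; fluorescence intensity read.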

[19] = target: Vitamin D3 receptor (Homo sapiens) (UniProt P11473); test: qHTS assay to identify small molecule antagonists of the vitamin D receptor (VDR) signaling pathway (AID 743223; active = well fitted inhibition curve with a large enough effect in the signal ratio in the repeat runs, not every such curve was filed as active; the % refers to the signal ratio)
Outline: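 Quantitative HTS in VDR-bla reporter cells stimulated with 1alpha,25-dihydroxyvitamin D3, 3 nM final. Compound exposure 16 h, 37C, 5% CO2. Read-out: beta-lactamase FRET substrate fluorescence, 2 h RT.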

[20] = target: Bile acid receptor (Homo sapiens) (UniProt Q96RI1); test: qHTS assay to identify small molecule agonists of the farnesoid-X-receptor (FXR) signaling pathway (AID 743220; active = well fitted activation curve with a large enough effect in the signal ratio in the repeat runs, not every such curve was filed as active; the % refers to the signal ratio)
Outline: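 Beta-lactamase reporter under UAS control in GeneBLAzer FXR HEK 293T cells (5000/well) measured with LiveBLAzer FRET substrate after 2 h at room temperature. Compound exposure lasted 16 h at 37C.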

Measured: Potency

Sequence of Aryl hydrocarbon receptor (Homo sapiens) (P35869 whole entry, looked up): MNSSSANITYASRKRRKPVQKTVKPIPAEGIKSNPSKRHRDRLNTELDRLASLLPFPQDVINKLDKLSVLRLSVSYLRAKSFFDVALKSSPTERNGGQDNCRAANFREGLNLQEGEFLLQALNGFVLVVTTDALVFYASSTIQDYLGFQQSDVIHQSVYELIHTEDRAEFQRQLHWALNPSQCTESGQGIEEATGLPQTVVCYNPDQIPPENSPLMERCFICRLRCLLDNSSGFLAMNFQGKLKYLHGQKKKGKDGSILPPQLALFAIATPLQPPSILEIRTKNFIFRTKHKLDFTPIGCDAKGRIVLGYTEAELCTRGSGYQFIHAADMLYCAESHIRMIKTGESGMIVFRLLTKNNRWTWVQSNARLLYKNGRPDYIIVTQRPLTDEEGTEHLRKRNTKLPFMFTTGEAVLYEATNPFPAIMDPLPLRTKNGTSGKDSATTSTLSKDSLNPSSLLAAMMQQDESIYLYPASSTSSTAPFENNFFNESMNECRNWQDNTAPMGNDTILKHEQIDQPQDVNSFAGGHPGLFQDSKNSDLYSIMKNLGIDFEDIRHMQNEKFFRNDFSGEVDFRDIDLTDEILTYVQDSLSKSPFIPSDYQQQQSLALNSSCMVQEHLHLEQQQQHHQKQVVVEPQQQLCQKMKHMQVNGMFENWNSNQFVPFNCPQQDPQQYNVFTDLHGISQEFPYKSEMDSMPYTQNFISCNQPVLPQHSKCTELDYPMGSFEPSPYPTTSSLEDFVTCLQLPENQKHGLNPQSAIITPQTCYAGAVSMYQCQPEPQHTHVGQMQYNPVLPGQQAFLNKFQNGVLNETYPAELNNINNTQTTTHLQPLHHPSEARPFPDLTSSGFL
Sequence of Vitamin D3 receptor (Homo sapiens) (P11473 whole entry, looked up): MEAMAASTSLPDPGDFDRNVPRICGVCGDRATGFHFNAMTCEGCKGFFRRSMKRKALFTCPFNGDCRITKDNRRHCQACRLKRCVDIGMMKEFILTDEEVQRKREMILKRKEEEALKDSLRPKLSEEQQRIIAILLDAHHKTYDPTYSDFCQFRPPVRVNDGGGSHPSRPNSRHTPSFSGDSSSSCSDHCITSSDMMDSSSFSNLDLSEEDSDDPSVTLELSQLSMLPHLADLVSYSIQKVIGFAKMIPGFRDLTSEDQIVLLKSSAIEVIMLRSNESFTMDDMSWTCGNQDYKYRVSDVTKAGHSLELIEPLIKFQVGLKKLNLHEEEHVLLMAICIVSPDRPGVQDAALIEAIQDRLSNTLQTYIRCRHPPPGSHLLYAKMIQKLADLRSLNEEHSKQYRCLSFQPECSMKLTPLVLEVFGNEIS
Sequence of Peroxisome proliferator-activated receptor gamma (Homo sapiens) (P37231 whole entry, looked up): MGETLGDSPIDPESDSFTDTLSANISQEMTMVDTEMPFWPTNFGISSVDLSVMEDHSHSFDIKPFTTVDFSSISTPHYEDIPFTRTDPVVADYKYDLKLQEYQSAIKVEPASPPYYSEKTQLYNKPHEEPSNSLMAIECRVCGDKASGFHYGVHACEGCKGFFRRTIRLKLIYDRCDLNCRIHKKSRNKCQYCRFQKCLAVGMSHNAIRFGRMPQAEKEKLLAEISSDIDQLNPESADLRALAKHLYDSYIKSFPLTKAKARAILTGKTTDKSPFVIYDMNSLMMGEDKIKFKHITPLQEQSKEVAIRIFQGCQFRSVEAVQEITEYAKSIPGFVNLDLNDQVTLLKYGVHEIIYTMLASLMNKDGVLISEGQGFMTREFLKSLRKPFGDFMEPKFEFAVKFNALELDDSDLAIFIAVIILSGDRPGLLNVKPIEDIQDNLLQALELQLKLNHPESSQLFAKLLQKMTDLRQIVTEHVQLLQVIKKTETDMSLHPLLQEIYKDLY
Sequence of Peroxisome proliferator-activated receptor delta (Homo sapiens) (Q03181 whole entry, looked up): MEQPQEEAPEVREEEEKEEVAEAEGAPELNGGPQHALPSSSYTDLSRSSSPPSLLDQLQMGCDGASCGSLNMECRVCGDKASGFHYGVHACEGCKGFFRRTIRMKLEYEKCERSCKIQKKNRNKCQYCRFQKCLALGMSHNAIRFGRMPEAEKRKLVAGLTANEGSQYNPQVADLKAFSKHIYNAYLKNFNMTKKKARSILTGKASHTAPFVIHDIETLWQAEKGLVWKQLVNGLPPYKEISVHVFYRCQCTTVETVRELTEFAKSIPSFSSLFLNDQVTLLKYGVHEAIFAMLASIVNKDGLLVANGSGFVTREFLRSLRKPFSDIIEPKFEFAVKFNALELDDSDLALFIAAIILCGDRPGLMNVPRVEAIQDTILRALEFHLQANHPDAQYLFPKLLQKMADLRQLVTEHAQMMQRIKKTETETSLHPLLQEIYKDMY
Sequence of Bile acid receptor (Homo sapiens) (Q96RI1 whole entry, looked up): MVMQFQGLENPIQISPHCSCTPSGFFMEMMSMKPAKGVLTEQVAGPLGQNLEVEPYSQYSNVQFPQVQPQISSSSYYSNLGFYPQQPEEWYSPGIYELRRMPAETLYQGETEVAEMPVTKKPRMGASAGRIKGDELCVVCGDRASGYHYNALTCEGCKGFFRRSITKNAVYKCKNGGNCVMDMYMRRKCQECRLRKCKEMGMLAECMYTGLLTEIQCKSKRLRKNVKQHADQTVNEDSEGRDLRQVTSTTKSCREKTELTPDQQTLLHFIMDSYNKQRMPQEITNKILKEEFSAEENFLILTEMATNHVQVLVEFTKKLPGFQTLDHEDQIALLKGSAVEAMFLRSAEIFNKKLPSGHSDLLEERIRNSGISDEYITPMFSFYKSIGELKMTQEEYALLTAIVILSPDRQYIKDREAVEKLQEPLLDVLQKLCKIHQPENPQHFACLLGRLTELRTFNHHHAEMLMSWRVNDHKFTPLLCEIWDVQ

Cc1cnc2c(C(=O)O)c(Cl)ccc2c1
not listed: [16] | [17] | [18] | [19] | [20]
inactive: all other assays above

COc1cnc(OC)n2nc(NS(=O)(=O)c3c(OCC(F)F)cccc3C(F)(F)F)nc12
not listed: [13] | [14] | [18] | [19] | [20]
inactive: all other assays above

CCCN
not listed: [13] | [14] | [16] | [17] | [18] | [19] | [20]
inactive: all other assays above

Cc1ccn2nc(S(=O)(=O)Nc3c(F)cccc3F)nc2n1
not listed: [9] | [15] | [20]
inactive: all other assays above

BrCC(Br)(Br)Br
not listed: [6] | [7] | [8] | [10] | [13] | [18]
inactive: all other assays above

CCOC(=O)CCN(SN(C)C(=O)Oc1cccc2c1OC(C)(C)C2)C(C)C
not listed: [5] | [10] | [17] | [18] | [19] | [20]
inactive: all other assays above

[O]=[Cr][O][Cr]=[O]
not listed: [9] | [15] | [16] | [17] | [19] | [20]
inactive: all other assays above

Cc1c([N+](=O)[O-])c(C)c([N+](=O)[O-])c(C(C)(C)C)c1[N+](=O)[O-]
not listed: [13] | [14] | [15] | [16] | [18] | [20]
inactive: all other assays above

ClSC(Cl)(Cl)Cl
not listed: [12] | [13] | [14] | [18] | [19] | [20]
inactive: all other assays above
